The whole screen tested about 5,500 compounds, of which about 2,000 (36%) were called active. Roughly 18% stayed inconclusive and do not appear here. The list shows a part of the results. Unmarked numbers belong to inactive results. Rule as the data show it: active = normalized growth mostly below about 0.91 (no sharp cut-off); inconclusive = no clear call, values can overlap the other calls; inactive = mostly above about 0.92.
Assay: chemical genetic growth profiling, strain panel (AID 1159580);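 also: tested at 20 µM; growth read once vehicle control cultures reached saturation at 30 °C; 1 = growth at the plate median or of vehicle wells; lower values mean less growth of the strain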
Conditions: growth OD

Structure (SMILES): C[N+]1(C)C2CC(OC(=O)[C@@H](CO)c3ccccc3)CC1C1OC12 (stereo partly drawn)
- normalized growth (S. cerevisiae deletion strains, locus YJR066W, strain TOR1, active compounds read low): 0.976
- normalized growth (S. cerevisiae deletion strains, locus YJR075W, strain HOC1, active compounds read low): 1.01
- normalized growth (S. cerevisiae deletion strains, locus YKL009W, strain mrt4, active compounds read low): 1
- normalized growth (S. cerevisiae deletion strains, locus YKL068W, active compounds read low): 1
- normalized growth (S. cerevisiae deletion strains, locus YKL085W, strain MDH1 (second series), active compounds read low): 1.01
- normalized growth (S. cerevisiae deletion strains, locus YKL085W, strain MDH1, active compounds read low): 1.01
- normalized growth (S. cerevisiae deletion strains, locus YKL160W, strain elf1, active compounds read low): 0.955
- normalized growth (S. cerevisiae deletion strains, locus YKL190W, strain CNB1, active compounds read low): 1.03
- normalized growth (S. cerevisiae deletion strains, locus YKR001C, strain vps1, active compounds read low): 1.02
- normalized growth (S. cerevisiae deletion strains, locus YKR026C, strain gcn3, active compounds read low): 0.984
- normalized growth (S. cerevisiae deletion strains, locus YKR091W, strain srl3, active compounds read low): 0.968
- normalized growth (S. cerevisiae deletion strains, locus YLL001W, strain dnm1, active compounds read low): 0.933
- normalized growth (S. cerevisiae deletion strains, locus YLL026W, active compounds read low): 0.985
- normalized growth (S. cerevisiae deletion strains, locus YLL041C, strain sdh2, active compounds read low): 0.984
- normalized growth (S. cerevisiae deletion strains, locus YLR027C, strain aat2, active compounds read low): 0.982
- normalized growth (S. cerevisiae deletion strains, locus YLR039C, strain RIC1, active compounds read low): 1.02
- normalized growth (S. cerevisiae deletion strains, locus YLR058C, strain SHM2, active compounds read low): 1.02
- normalized growth (S. cerevisiae deletion strains, locus YLR102C, strain apc9, active compounds read low): 1.02
- normalized growth (S. cerevisiae deletion strains, locus YLR113W, strain HOG1, active compounds read low): 1
- normalized growth (S. cerevisiae deletion strains, locus YLR221C, strain rsa3, active compounds read low): 0.91
- normalized growth (S. cerevisiae deletion strains, locus YLR258W, strain gsy2, active compounds read low): 0.969
- normalized growth (S. cerevisiae deletion strains, locus YLR262C, strain YPT6 (second series), active compounds read low): 0.973
- normalized growth (S. cerevisiae deletion strains, locus YLR262C, strain YPT6, active compounds read low): 1.06
- normalized growth (S. cerevisiae deletion strains, locus YLR268W, strain sec22, active compounds read low): 1.03
- normalized growth (S. cerevisiae deletion strains, locus YLR320W, strain mms22, active compounds read low): 0.94
- normalized growth (S. cerevisiae deletion strains, locus YLR330W, strain CHS5, active compounds read low): 1.02
- normalized growth (S. cerevisiae deletion strains, locus YLR342W, strain FKS1 (second series), active compounds read low): 1.03
- normalized growth (S. cerevisiae deletion strains, locus YLR342W, strain FKS1, active compounds read low): 0.962
- normalized growth (S. cerevisiae deletion strains, locus YLR357W, strain rsc2, active compounds read low): 0.979
- normalized growth (S. cerevisiae deletion strains, locus YLR370C, strain arc18, active compounds read low): 0.948
- normalized growth (S. cerevisiae deletion strains, locus YLR371W, strain rom2, active compounds read low): 1
- normalized growth (S. cerevisiae deletion strains, locus YLR384C, strain iki3, active compounds read low): 0.97
- normalized growth (S. cerevisiae deletion strains, locus YLR418C, strain cdc73, active compounds read low): 1.05
- normalized growth (S. cerevisiae deletion strains, locus YML016C, strain PPZ1, active compounds read low): 1.01
- normalized growth (S. cerevisiae deletion strains, locus YML032C, strain rad52, active compounds read low): 1.01
- normalized growth (S. cerevisiae deletion strains, locus YML120C, strain ndi1, active compounds read low): 0.903 (active)
- normalized growth (S. cerevisiae deletion strains, locus YML124C, strain tub3, active compounds read low): 1.03
- normalized growth (S. cerevisiae deletion strains, locus YMR058W, strain fet3, active compounds read low): 0.973
- normalized growth (S. cerevisiae deletion strains, locus YMR078C, strain ctf18, active compounds read low): 1.02
- normalized growth (S. cerevisiae deletion strains, locus YMR125W, strain sto1, active compounds read low): 0.962
- normalized growth (S. cerevisiae deletion strains, locus YMR129W, active compounds read low): 0.982
- normalized growth (S. cerevisiae deletion strains, locus YMR205C, strain PFK2, active compounds read low): 0.956
- normalized growth (S. cerevisiae deletion strains, locus YMR223W, strain ubp8, active compounds read low): 1.05
- normalized growth (S. cerevisiae deletion strains, locus YMR231W, strain pep5, active compounds read low): 0.989
- normalized growth (S. cerevisiae deletion strains, locus YMR307W, strain GAS1, active compounds read low): 1.05
- normalized growth (S. cerevisiae deletion strains, locus YNL067W, strain RPL9B, active compounds read low): 1.02
- normalized growth (S. cerevisiae deletion strains, locus YNL071W, strain lat1, active compounds read low): 0.978
- normalized growth (S. cerevisiae deletion strains, locus YNL183C, strain NPR1, active compounds read low): 0.957
- normalized growth (S. cerevisiae deletion strains, locus YNL209W, strain ssb2, active compounds read low): 0.959
- normalized growth (S. cerevisiae deletion strains, locus YNL233W, strain BNI4, active compounds read low): 1.01
- normalized growth (S. cerevisiae deletion strains, locus YNL248C, strain rpa49, active compounds read low): 0.971
- normalized growth (S. cerevisiae deletion strains, locus YNL250W, strain rad50, active compounds read low): 1.02
- normalized growth (S. cerevisiae deletion strains, locus YNL271C, strain bni1, active compounds read low): 1.01
- normalized growth (S. cerevisiae deletion strains, locus YNL298W, strain CLA4, active compounds read low): 1.02
- normalized growth (S. cerevisiae deletion strains, locus YNL307C, strain MCK1, active compounds read low): 1.02
- normalized growth (S. cerevisiae deletion strains, locus YNL322C, strain KRE1 (second series), active compounds read low): 0.936
- normalized growth (S. cerevisiae deletion strains, locus YNR049C, strain mso1, active compounds read low): 0.964
- normalized growth (S. cerevisiae deletion strains, locus YNR052C, strain pop2, active compounds read low): 1.02
- normalized growth (S. cerevisiae deletion strains, locus YOL012C, strain htz1): 1.54
- normalized growth (S. cerevisiae deletion strains, locus YOL147C, strain pex11, active compounds read low): 1.03
- normalized growth (S. cerevisiae deletion strains, locus YOR001W, strain rrp6, active compounds read low): 1.04
- normalized growth (S. cerevisiae deletion strains, locus YOR061W, strain CKA2, active compounds read low): 1.01
- normalized growth (S. cerevisiae deletion strains, locus YOR069W, strain VPS5, active compounds read low): 1.01
- normalized growth (S. cerevisiae deletion strains, locus YOR070C, strain gyp1, active compounds read low): 0.99
- normalized growth (S. cerevisiae deletion strains, locus YOR080W, strain dia2, active compounds read low): 0.952
- normalized growth (S. cerevisiae deletion strains, locus YOR083W, strain WHI5, active compounds read low): 0.962
- normalized growth (S. cerevisiae deletion strains, locus YOR106W, strain vam3, active compounds read low): 0.933
- normalized growth (S. cerevisiae deletion strains, locus YOR136W, strain idh2, active compounds read low): 1.02
- normalized growth (S. cerevisiae deletion strains, locus YOR144C, strain elg1, active compounds read low): 1.01
- normalized growth (S. cerevisiae deletion strains, locus YOR184W, strain ser1, active compounds read low): 1.03
- normalized growth (S. cerevisiae deletion strains, locus YOR231W, strain MKK1, active compounds read low): 0.998
- normalized growth (S. cerevisiae deletion strains, locus YOR265W, strain rbl2, active compounds read low): 0.965
- normalized growth (S. cerevisiae deletion strains, locus YOR270C, strain vph1, active compounds read low): 0.935
- normalized growth (S. cerevisiae deletion strains, locus YOR290C, strain snf2, active compounds read low): 0.865 (active)
- normalized growth (S. cerevisiae deletion strains, locus YOR316C, strain cot1, active compounds read low): 1.02
- normalized growth (S. cerevisiae deletion strains, locus YPL051W, strain arl3, active compounds read low): 0.988
- normalized growth (S. cerevisiae deletion strains, locus YPL055C, strain LGE1, active compounds read low): 1.05
- normalized growth (S. cerevisiae deletion strains, locus YPL078C, strain atp4, active compounds read low): 0.956
- normalized growth (S. cerevisiae deletion strains, locus YPL106C, strain sse1, active compounds read low): 0.94
- normalized growth (S. cerevisiae deletion strains, locus YPL240C, strain hsp82, active compounds read low): 0.978
- normalized growth (S. cerevisiae deletion strains, locus YPL241C, strain CIN2, active compounds read low): 1.01
- normalized growth (S. cerevisiae deletion strains, locus YPL256C, strain CLN2, active compounds read low): 1.05
- normalized growth (S. cerevisiae deletion strains, locus YPR119W, strain clb2, active compounds read low): 1.01
- normalized growth (S. cerevisiae deletion strains, locus YPR141C, strain kar3, active compounds read low): 1.01
- normalized growth (S. cerevisiae deletion strains, locus YPR163C, strain tif3, active compounds read low): 1.03
- normalized growth (S. cerevisiae deletion strains, locus YPR167C, strain met16, active compounds read low): 1.03
- normalized growth (S. cerevisiae deletion strains, strain wtn01, active compounds read low): 1.02
- normalized growth (S. cerevisiae strains, strain wild type, active compounds read low): 1.03
